69 sequences from PubChem BioAssay AID1508600 (Functional Genomics Laboratory (NCATS/FGL), 2020) can be followed below.

Hit rate of the full screen: of about 53,000 sequences, about 3,700 (7%) were called active. The entries come from a sample that favours actives as a whole. A number with no mark means an inactive call.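 How the source made its calls: active means gene knockdowns whose robust z-score for IL-1 alpha signal is at least 2 or at most -2, so actives lie on both sides; inactive means the rest.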

The experiment in a line: Components of the Cytosolic LPS Sensing Pathway: Gene Identification via Genome-wide siRNA Screen.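 Further: robust z of the log signal after scaling to non-targeting control siRNA wells of the plate.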 The following applies: RAW264.7 macrophages, IL-1a HTRF, actives lie on both sides, screened at 100 nM (by protocol), cells primed 5 h with Pam3CSK4 first. The gist of the method:
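Using IL-1a HTRF as read-out, the screen measured release from RAW264.7 cells after 48h siRNA knockdown (100 nM), 5 h Pam3CSK4 priming and 24 h cytosolic LipidA. Values were expressed relative to negative-control wells as robust z-scores.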
Take GGCAUUGGAAGAUGCACAGTT against Scp2: the z-score is 0.431. The figure for CCUGCGUUGACCAAUCAGATT against C2cd2l is -1.26; for GGCAGGAAAACUGCCAAUGTT against Gm6034 it is 1.36; for GGUGAAGAUUGAGAAGGAGTT against Aifm3 it is -2.05 (active).

On to GGCUCUCAUUGAUGCAUGUTT against Cpeb4, for which the z-score was -0.264.

As to GCAUCAUUAAGUGCUACCGTT against Pcdhac2, the z-score was -0.263.

As to GGAAUAUGAGAAAAUGAGCTT against Ctsc, the z-score is 0.239. The figure for GGCGGCUGAAAGUUUUGCATT against Pklr is 0.94; for GGAAAUCUGUUCUUGAAGGTT against Pcdhb4 it is -0.0811; for GGAGGAAAACAAACCACAGTT against Tpbpa it is 0.0817. For CCGAUCUGAUAUAGUAGAATT against Stk31, the z-score was 2.18 (active). GGAUGAGCAAGAAAUCCCUTT against Ccdc137: the z-score was -0.873. The figure for GGAGAGAAAUUUGACACUCTT against Mgrn1 is -0.0326; for GGCAUAGCUCAGUGAUAGCTT against Tmem19 it is 0.117. Take GGUCUUAAGGAGAAAUGAATT against Cbln2: the z-score is -0.48. GGGCUUUCCCAGUUCCUAATT against Bmp6: the z-score was 2.04 (active). The same measure for GGCAGAACUCAAAUUCUUGTT against AW209491: -0.35; for GGUAUGAGAUUACCUUCACTT against 1700037H04Rik: -1.16; for GGCCAAAGGCAUCAGGCAUTT against Gsto2: -1.7. The same measure for GGUCCUGGACAAAGUGUUUTT against Tubgcp5: 2.48 (active); for GAUCGAAGCCUAAGACCGCTT against Cypt3: -0.578.

In the case of GUGCAGAUAUCUUUAGCAATT against Olfr159, the z-score was -0.958.

Consider GCUUAAUAAUUUCAUCCAGTT against Brms1l, for which the z-score was 2.44 (active).

Take CCUUAUAAUUGACACUGAUTT against Toe1: the z-score was 0.312. Turning to GGCCAAGAAGAGAAAAACATT against Ccne2, the z-score is -1.54.

Turning to GGCUUUGUUAGUCUAUGACTT against Dzip1l, the z-score is -0.552. As for GGAGAACAUGGAGACUAUUTT against Ramp1, the z-score was -0.756.

With GGACUCUUUUAUGAGUUUGTT against Lims1, the z-score is 0.757. For GGAACUUCAUCCAAACUGATT against Ap4m1, the z-score is -0.12.

In the case of GGAAUCAACUUGGUGGCUCTT against Rxrg, the z-score is -0.0611. Consider CCCAAUUAAUGAUCACCCATT against Tlcd2, for which the z-score is -3.04 (active). GCACAUGCAUGGCUCUAAGTT against Hinfp: the z-score was 0.779. The same measure for CCUCUCAGUGGUUGAAAUGTT against Wdr5: -2.46 (active); for GCUUUUGAAUGUGUGGACUTT against Ugt2b37: -0.938; for GGUGAAGAGACUGGAGAACTT against Cavin2: -0.277.

Turning to CUACGUGCUAGCUCAAGGATT against Mmp28, the z-score is -1.1. The same measure for GGAUAUGGACUAUUCACGGTT against Dgat1: -1.32; for GGGCCAAACCCAGAACUAUTT against Sema4g: 1.5; for GCAACGUGAAACAUAUUCUTT against Cpb1: 1.69.

On to GGUAAUGUUCUCCUUUGAATT against Dok1, for which the z-score is 4.89 (active).

With GGCCUACAUACUCCUGAAGTT against Ttc21a, the z-score was -1.28. Regarding GCGAAGGAAUUUAAGGACCTT against Tmod1, the z-score was 0.836. GGAGGUGAAGCUCAUUGUCTT against Ildr1: the z-score was -0.165.

With CCGCCUCGUACAUGAUAUUTT against Mrgpra2b, the z-score was 0.653. The figure for GGGAAGAGUUGGAUCGAUCTT against Shkbp1 is -0.0675; for GGAACCACUGCUAGCCAGATT against Serpinb6a it is 0.491; for GGCUACAGCAAGAAGACUUTT against Ctsw it is 3.08 (active). The figure for CGAGCUAUACGGAAAAAAATT against Efcab12 is -1.03. The figure for CCCUAGUUUAUCUCCGGAUTT against Lhx1 is 1.15; for “GCUCAACAGGCUCAACUACTT against Cndp2” it is 0.492; for GGACUGAAAUGUCUUAGACTT against Selenow it is -1.21. On to GCAUCAUGAGUCCCAUUCUTT against Olfr385, for which the z-score was -0.276.

Regarding GGGACUAUGACAAAACAGCTT against Atad2, the z-score is 0.0122.

Regarding GGUCCUGGACUUCAUGCUATT against Galnt6, the z-score was 2.75 (active). The figure for GCAGUACGCUGCAUUUAAATT against Mtrf1l is 0.551.

For CGAACCAUAGCUAGCUCCATT against Klhdc8b, the z-score is -0.869. For the sequence GGUCGAUUUGUCCUUGUGCTT against Rassf7, the z-score was -2.04 (active). The figure for CCUAAUUGUAGUAGUACUATT against Olfr117 is -0.955; for GGACCUUUAAAGCUAAGCUTT against Ccn5 it is -1.4. The figure for GGACAACCAAAAUGCAUUUTT against Zic3 is 0.517; for GGAGGAGAUGAUGAAUUUUTT against Etf1 it is 0.965.

For the sequence GGGUCAAAGAGAAAAAAGUTT against Hoxa13, the z-score was -1.2.

As for GGUGGAUAUAAUAAUUGACTT against Tgfbr3, the z-score was 1.06. The same measure for GGAAAUCUCAGAAAUCAAATT against Pmf1: -1.15; for GGAAGAAUUUGACAACCGCTT against Mrps18c: 0.583.

Turning to “GUAACUCGCUUCUUGGUGGTT against Slc22a15”, the z-score is 0.464. The same measure for GGUACUACUGUGGCUAAGCTT against 1700120K04Rik: 2.71 (active). The figure for AGUGGGCUUCAAAUUUCCATT against Aym1 is -0.551; for GCCAUUCUCCAACAAUCGATT against Evc it is -1.69.
